The test system of experiment [1] is Plasmodium falciparum Sir2 (PF13_0152, Sir2A). Description: Plasmodium falciparum Sir2A binding compounds – biochemical, small-molecule microarray, 635 nm fluorescence, primary screen (AID 1098).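 Note: score merges spot fluorescence intensity with its signal-to-noise ratio.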 The settings on record: fluorescence 635 nm, higher = more signal.
A short description of experiment [2]: probe aDKK1 binding to arrayed compounds – biochemical, biotinylated probe, 635/667 nm fluorescence, primary screen (AID 1099).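 Note: score merges 667nm spot fluorescence with signal to noise across triplicate slides.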 To be noted: small-molecule microarray, higher = more signal.
Experiment [3] in a line: probe aCHRDL2 binding to arrayed compounds – biochemical, biotinylated probe, 635/667 nm fluorescence, primary screen (AID 1100). To be noted: small-molecule microarray, higher = more signal.
A short description of experiment [4]: change in splice reporter luminescence, either direction, cell-based, HEK293, spliceosome inhibition project, primary screen (AID 1101).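 Note: HEK293 cells carrying a splicing-competent luciferase reporter gene; test concentration not given here.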 To be noted: HEK293 splicing luciferase reporter, 24 h, higher = more signal, called active from +8 up or from −8 down. In general terms: Reporter assays use an easily measured gene product as a stand-in for the process of interest.

Experiment [5] concerns the target Fibroblast growth factor 10 (Homo sapiens) (UniProt O15520). The experiment is described as follows: compounds binding fibroblast growth factor 10 – biochemical, small-molecule microarray, 635 nm fluorescence, primary screen (AID 1102). To be noted: FGF10 binding, fluorescence 635 nm, higher = more signal.
Experiment [6] has as its system glycogen synthase kinase-3 (GSK3A per assay name; protocol says GSK3B). The experiment is described as follows: compounds binding glycogen synthase kinase-3 – biochemical, small-molecule microarray, 635 nm fluorescence, GSK3A, primary screen (AID 1103). Note: the record names both GSK3A and GSK3B. To be noted: fluorescence 635 nm, higher = more signal.
Experiment [7] addresses Epidermal growth factor receptor (Homo sapiens) (UniProt P00533). Description: compounds binding epidermal growth factor receptor – biochemical, small-molecule microarray, 635 nm fluorescence, primary screen (AID 1104).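 Note: score merges 667 nm emission intensity with spot signal to noise over triplicate slides.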 To be noted: EGFR binding, higher = more signal.
Experiment [8] addresses Follistatin-related protein 3 (Homo sapiens) (UniProt O95633). The experiment is described as follows: compounds binding follistatin-related protein 3 – biochemical, small-molecule microarray, 635 nm fluorescence, primary screen (AID 1105).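 Note: score merges emission near 667 nm and signal to noise per printed spot across three slides.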 To be noted: FSTL3 binding, higher = more signal.
Experiment [9] addresses Dickkopf-related protein 1 (Homo sapiens) (UniProt O94907). The experiment is described as follows: small molecules binding DKK1 protein – biochemical, small-molecule microarray, 635 nm fluorescence scan, primary screen (AID 1106).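 Note: score merges emission near 667 nm with signal to noise over three replicate slides.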 The settings on record: higher = more signal.
Experiment [10] concerns Inhibin beta A chain (activin A). Description: small molecules binding activin A – biochemical, small-molecule microarray, 635 nm fluorescence scan, primary screen (AID 1107).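 Note: mouse activin A protein probed at 4.33 µg/mL on printed slides; score merges bound-protein fluorescence near 667 nm with spot signal-to-noise.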 The settings on record: INHBA, higher = more signal.
For experiment [11], the system named is Human papillomavirus type 1a protein E7 (residues 44-93). Description: small molecules binding HPV E7 44-93 – biochemical, small-molecule microarray, residues 44-93, 635 nm fluorescence, primary screen (AID 1108).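 Note: E7 fragment applied at 1 µg/mL in TBST for 1 h at 4 C; score combines spot fluorescence with its signal to noise ratio.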 To be noted: fluorescence 635 nm, higher = more signal.
A short description of experiment [12]: hepatitis C replication reporter changes, two-sided – Huh7 cells, luciferase reporter, HCV replication inhibitor project, primary screen (AID 1109).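 Note: huh7 hepatoma cells harbouring a luciferase neomycin HCV replicon reporter; luciferase luminescence as measure of HCV replicon replication; test concentration not given here.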 To be noted: Huh7 HCV replicon luciferase reporter, 48 h; higher = more signal.
In experiment [13] the target is Left-right determination factor 2 (Homo sapiens) (UniProt O00292). Description: small molecules binding LEFTY2 protein – biochemical, small-molecule microarray, 635 nm fluorescence scan, primary screen (AID 1110). The settings on record: higher = more signal.
Chain of Left-right determination factor 2 (Homo sapiens) (O00292 whole entry, looked up): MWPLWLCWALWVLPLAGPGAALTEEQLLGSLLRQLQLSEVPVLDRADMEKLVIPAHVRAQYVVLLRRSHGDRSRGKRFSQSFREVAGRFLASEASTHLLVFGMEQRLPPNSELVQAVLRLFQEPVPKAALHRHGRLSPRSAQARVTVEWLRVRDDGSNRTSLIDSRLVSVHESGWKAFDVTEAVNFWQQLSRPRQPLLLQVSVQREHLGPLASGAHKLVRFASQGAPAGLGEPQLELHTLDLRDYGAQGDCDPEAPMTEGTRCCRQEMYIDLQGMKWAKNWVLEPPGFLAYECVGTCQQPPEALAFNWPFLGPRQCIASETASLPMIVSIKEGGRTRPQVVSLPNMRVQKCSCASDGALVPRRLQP
Experiment [14] concerns the target Calmodulin-1 (Homo sapiens) (UniProt P0DP23). Description: small molecules binding calmodulin-1 with EGTA – biochemical, small-molecule microarray, Cy5-labelled CALM1, profiling panel (AID 1111).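 Note: labelled calmodulin applied in Tris saline Tween buffer holding calcium plus EGTA and DTT.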 The settings on record: Cy5-CALM1 binding fluorescence, higher = more signal.
For experiment [15] the target is unchanged. Description: small molecules binding Ca-loaded calmodulin-1 – biochemical, small-molecule microarray, Cy5-labelled CALM1, plus calcium, artefact control for SMM control-protein annotation, profiling panel (AID 1112).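 Note: score merges spot fluorescence with signal to noise from triplicate slides.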 To be noted: Cy5-CALM1 binding fluorescence, higher = more signal.
Experiment [16] can be described thus: probe aWnt5a binding to arrayed compounds – biochemical, biotinylated probe, 635/667 nm fluorescence, primary screen (AID 1113).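 Note: score merges 667 nm fluorescence intensity with signal-to-noise per printed feature.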 The settings on record: small-molecule microarray, higher = more signal.
Experiment [17] can be described thus: probe aShh binding to arrayed compounds – biochemical, biotinylated probe, 635/667 nm fluorescence, primary screen (AID 1114).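 Note: probe is biotin-labelled aShh protein from a stem cell growth factor screen; measures binding of labelled protein to compounds printed on the slide; score merges feature fluorescence at 667 nm with signal-to-noise.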 The settings on record: small-molecule microarray, higher = more signal.
Experiment [18] can be described thus: probe aNog binding to arrayed compounds – biochemical, biotinylated probe, 635/667 nm fluorescence, primary screen (AID 1115).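 Note: probe is biotinylated aNog protein used at 0.15 µg/mL for 1 h at 4 C; z-score combines 667 nm fluorescence of each spot with its signal to noise.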 To be noted: small-molecule microarray, higher = more signal.
In experiment [19] the target is Torsin-1A-interacting protein 1 (Homo sapiens) (UniProt Q5JTV8). The experiment is described as follows: compound microarray binding of lysate hLAP1 – cell lysate, small-molecule microarray, COS7 lysate, 635/667 nm fluorescence, primary screen (AID 1116). To be noted: 635 nm fluorescence, higher = more signal.
Chain of Torsin-1A-interacting protein 1 (Homo sapiens) (Q5JTV8 whole entry, looked up): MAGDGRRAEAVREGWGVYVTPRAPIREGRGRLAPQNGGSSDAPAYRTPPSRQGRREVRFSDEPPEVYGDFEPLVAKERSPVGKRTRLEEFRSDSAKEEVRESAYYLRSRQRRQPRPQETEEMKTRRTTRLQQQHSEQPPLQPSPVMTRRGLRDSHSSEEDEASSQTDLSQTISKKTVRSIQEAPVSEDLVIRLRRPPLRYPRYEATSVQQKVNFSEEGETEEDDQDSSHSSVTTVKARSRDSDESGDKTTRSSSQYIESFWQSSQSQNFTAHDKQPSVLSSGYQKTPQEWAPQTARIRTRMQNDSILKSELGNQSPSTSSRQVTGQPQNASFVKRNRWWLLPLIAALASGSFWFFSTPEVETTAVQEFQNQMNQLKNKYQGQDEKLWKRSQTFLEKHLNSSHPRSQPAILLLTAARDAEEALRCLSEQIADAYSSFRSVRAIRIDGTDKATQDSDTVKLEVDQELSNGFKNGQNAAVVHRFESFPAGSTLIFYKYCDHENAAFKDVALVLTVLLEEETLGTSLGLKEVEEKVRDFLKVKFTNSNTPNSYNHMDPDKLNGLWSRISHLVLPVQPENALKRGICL
Experiment [20] concerns the target Alpha-bungarotoxin (Bungarus multicinctus) (UniProt P60615). The experiment is described as follows: compounds binding labelled alpha-BTX control protein – biochemical, small-molecule microarray, Alexa647 label, 635/667 nm fluorescence, artefact control for SMM control protein annotation, profiling panel (AID 1117). To be noted: alpha-BTX-A647 binding fluorescence, higher = more signal.

The source made the active and inactive calls.

The record followed here is PubChem BioAssay.

Chain of Fibroblast growth factor 10 (Homo sapiens) (O15520 whole entry, looked up): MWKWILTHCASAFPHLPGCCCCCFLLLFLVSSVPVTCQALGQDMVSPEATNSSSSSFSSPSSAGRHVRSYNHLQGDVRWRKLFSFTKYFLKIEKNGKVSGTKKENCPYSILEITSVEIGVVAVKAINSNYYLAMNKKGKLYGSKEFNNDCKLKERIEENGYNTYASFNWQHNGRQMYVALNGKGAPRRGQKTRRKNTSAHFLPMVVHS
Chain of Dickkopf-related protein 1 (Homo sapiens) (O94907 whole entry, looked up): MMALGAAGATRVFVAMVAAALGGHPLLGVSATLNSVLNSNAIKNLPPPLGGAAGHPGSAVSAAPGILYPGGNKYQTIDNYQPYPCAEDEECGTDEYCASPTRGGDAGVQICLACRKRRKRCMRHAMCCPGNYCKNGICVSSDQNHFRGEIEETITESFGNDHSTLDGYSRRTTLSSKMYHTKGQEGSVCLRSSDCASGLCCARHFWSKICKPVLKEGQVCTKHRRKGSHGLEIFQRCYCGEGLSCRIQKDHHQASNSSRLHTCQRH
Chain of Epidermal growth factor receptor (Homo sapiens) (P00533 whole entry, looked up): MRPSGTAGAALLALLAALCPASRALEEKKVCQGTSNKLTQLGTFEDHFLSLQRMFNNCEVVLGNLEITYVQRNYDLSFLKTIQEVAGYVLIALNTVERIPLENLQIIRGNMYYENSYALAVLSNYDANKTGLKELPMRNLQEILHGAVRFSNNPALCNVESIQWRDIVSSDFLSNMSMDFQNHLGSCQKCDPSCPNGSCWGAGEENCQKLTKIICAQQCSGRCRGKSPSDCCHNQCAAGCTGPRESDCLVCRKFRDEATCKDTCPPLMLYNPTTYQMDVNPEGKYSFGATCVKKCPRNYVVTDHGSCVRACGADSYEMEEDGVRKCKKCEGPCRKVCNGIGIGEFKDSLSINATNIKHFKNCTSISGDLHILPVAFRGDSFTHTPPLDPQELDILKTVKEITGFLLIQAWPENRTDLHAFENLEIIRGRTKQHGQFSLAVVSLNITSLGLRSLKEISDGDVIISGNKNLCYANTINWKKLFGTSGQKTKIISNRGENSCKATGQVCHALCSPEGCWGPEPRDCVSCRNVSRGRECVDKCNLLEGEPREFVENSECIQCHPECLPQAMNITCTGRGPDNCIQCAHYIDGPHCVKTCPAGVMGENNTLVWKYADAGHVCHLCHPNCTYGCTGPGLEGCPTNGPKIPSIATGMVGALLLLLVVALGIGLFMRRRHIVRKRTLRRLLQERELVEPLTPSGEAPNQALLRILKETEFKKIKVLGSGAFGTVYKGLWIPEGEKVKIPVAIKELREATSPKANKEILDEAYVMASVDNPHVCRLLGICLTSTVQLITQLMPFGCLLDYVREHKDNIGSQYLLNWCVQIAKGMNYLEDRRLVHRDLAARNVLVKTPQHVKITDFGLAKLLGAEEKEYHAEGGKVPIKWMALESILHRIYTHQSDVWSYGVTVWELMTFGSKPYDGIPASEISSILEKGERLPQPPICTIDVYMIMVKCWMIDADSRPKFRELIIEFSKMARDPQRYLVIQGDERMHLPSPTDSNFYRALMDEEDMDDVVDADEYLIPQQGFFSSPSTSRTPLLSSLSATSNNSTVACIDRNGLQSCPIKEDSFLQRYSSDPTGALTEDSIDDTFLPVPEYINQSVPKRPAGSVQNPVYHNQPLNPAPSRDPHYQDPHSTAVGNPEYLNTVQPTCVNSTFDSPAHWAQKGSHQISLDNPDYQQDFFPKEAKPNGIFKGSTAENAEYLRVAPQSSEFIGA
Chain of Alpha-bungarotoxin (Bungarus multicinctus) (P60615 whole entry, looked up): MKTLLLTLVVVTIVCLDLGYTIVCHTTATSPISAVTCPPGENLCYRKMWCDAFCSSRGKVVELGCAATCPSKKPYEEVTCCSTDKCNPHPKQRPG
Chain of Follistatin-related protein 3 (Homo sapiens) (O95633 whole entry, looked up): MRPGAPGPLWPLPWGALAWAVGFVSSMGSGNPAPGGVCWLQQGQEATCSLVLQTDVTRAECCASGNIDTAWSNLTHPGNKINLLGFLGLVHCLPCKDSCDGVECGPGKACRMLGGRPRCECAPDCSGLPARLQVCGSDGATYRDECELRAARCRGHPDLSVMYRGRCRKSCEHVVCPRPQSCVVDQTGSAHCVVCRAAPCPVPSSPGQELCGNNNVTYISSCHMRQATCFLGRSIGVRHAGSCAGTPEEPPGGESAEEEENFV

For `CN(C)CCCNC(=O)[C@@]1(c2ccc([N+](=O)[O-])cc2)CC(=O)N(CC23CC4CC(CC(C4)C2)C3)[C@@H]1c1ccc(CO)cc1I`, the composite z-score is 1.59 in [1]; -0.0761 in experiment [2]; 0.407 in experiment [3]; 0.879 in [5]; 0.556 in experiment [6]; 0.555 in experiment [7]. The composite z-score in [8] was 1.34; in experiment [9], 1.08; in experiment [10] it was 0.0974; in experiment [11], 1.39; in experiment [13], 0.703; in [14], 0.307. Besides, the composite z-score was -0.0622 in experiment [15]; 0.0668 in [16]; 0.462 in experiment [17]; 0.192 in experiment [18]; 1.27 in experiment [19]; 1.15 in experiment [20]. For the same compound, the z-score was -0.854 (inactive) in experiment [4] and -3.54 in experiment [12].
For `CC(C)(C)N1CC=CC23O[C@@H]4C=CCOC(=O)[C@@H]4[C@H]2C(=O)N(CCCCCCO)[C@@H]3C1=O` (stereo not given in full), the composite z-score was 1.09 in experiment [1]; -0.102 in experiment [2]; 0.65 in experiment [3]; -1.59 in experiment [5]; -0.708 in [6]; -1.04 in experiment [7]. Further, the composite z-score was -1.34 in experiment [8]; -1.34 in [9]; 0.294 in [10]; -1.38 in experiment [11]; -0.84 in experiment [13]; -0.243 in [14]. In addition, the composite z-score is -0.123 in experiment [15]; -0.206 in experiment [16]; -0.291 in experiment [17]; -0.357 in [18]; -0.252 in experiment [19]; -0.348 in experiment [20]. The figures for the z-score in experiment [4] and in experiment [12] were 0.804 (inactive) and 0.397, respectively.
On to `COCCCNC(=O)[C@]1(CCS(=O)(=O)c2ccccc2)N=C(c2ccc(OCCCO)cc2)O[C@@H]1c1ccccc1N=[N+]=[N-]`, for which the composite z-score in experiment [1] is 1.47; in experiment [2] it was 1.1; in [3] it was 0.698; in [5], 1.16; in [6], 1.29; in [7], 0.151. The composite z-score is 0.735 in experiment [8]; -0.262 in [9]; 0.963 in experiment [10]; 1.23 in [11]; -0.0904 in experiment [13]; 2.09 in experiment [14]. Besides, the composite z-score is 0.893 in [15]; 0.0988 in experiment [16]; 0.203 in [17]; 0.698 in [18]; -0.342 in experiment [19]; 2.68 in experiment [20]. Moreover, the values for the z-score in experiment [4] and in experiment [12] were 0.409 (inactive) and -0.562, respectively.
For `[N-]=[N+]=NCc1ccccc1[C@@H]1OC(c2ccc(OCCCO)cc2)=N[C@]1(CCS(=O)(=O)c1ccccc1)C(=O)NCC(O)CO` (stereo not given in full), the composite z-score in experiment [1] is 1.46; in experiment [2], 0.76; in experiment [3], 1.03; in experiment [5], 1.22; in [6] it was -0.323; in [7], -0.0077. Also, the composite z-score in experiment [8] was 0.6; in [9] it was -0.227; in [10] it was 0.736; in [11], 0.711; in experiment [13], -0.275; in experiment [14] it was 2.14. Moreover, the composite z-score was found to be 0.701 in [15]; 0.0799 in experiment [16]; 0.0062 in [17]; 0.975 in [18]; 4.4 in [19]; 2.17 in experiment [20]. For the same compound, the values for the z-score in experiment [4] and in experiment [12] were -1.33 (inactive) and -1.2, respectively.
Regarding `COc1ccc([Si](C)(C)[C@H]2[C@H](CC(=O)N(CCO)Cc3ccccc3)O[C@@]3(C(=O)N(Cc4cccc(N5CCOC5=O)c4)c4ccccc43)[C@@H]2C)cc1`, the composite z-score in experiment [1] was 1.18; in experiment [2], -0.21; in experiment [3], 0.0284; in [5], 0.0549; in experiment [6] it was 0.616; in [7] it was 0.232. For the same compound, the composite z-score in experiment [8] was 0.324; in [9], 0.179; in experiment [10] it was 0.81; in [11] it was 0.671; in [13] it was 0.498; in experiment [14] it was 0.107. In addition, the composite z-score in [15] was -0.48; in [16], -0.154; in [17], -0.147; in experiment [18], -0.318; in [19] it was 0.0843; in experiment [20], 0.429. The values for the z-score in [4] and in experiment [12] were -2.44 (inactive) and -4.06, respectively.
